Assay results from PubChem BioAssay (Tox21).
Records with an inconclusive call do not appear. The source made the active and inactive calls. Unless noted, the call rests on the fitted dose curve; in most records, active means well fitted curve in the direction sought with a large enough effect in the repeat runs; inconclusive means weak or mixed curves; inactive means no such curve, though single readings can be large; an effect the other way counts as inactive or inconclusive.

Key:
[1] = qHTS assay to identify small molecule antagonists of the glucocorticoid receptor (GR) signaling pathway - cell viability counter screen (AID 720693); further: nearly all actives have a fitted effect of over 55% in size
[2] = qHTS assay for identifying genotoxic compounds that show differential cytotoxicity against isogenic chicken DT40 cell lines with known DNA damage response pathways - wild type cell line (AID 743012); further: nearly all actives have a fitted effect of over 60% in size
Outline: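 CellTiter-Glo luminescence readout of viability in wild type DT40 cells after 40 h compound exposure at 37 C/5% CO2; 300 cells/well; reagent incubated 30 min at room temperature before reading.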

[3] = qHTS assay for identifying genotoxic compounds that show differential cytotoxicity against isogenic chicken DT40 cell lines with known DNA damage response pathways - Rev3 mutant cell line (AID 743014); further: nearly all actives have a fitted effect of over 55% in size; further: potency means the concentration at half of the fitted maximal effect
[4] = qHTS assay for identifying genotoxic compounds that show differential cytotoxicity against isogenic chicken DT40 cell lines with known DNA damage response pathways - Rad54/Ku70 mutant cell line (AID 743015); further: nearly all actives have a fitted effect of over 60% in size; further: potency means the concentration at half of the fitted maximal effect
[5] = target: Androgen receptor (Homo sapiens) (UniProt P10275); experiment: qHTS assay to identify small molecule antagonists of the androgen receptor (AR) signaling pathway (AID 743035; active means well fitted inhibition curve with a large enough effect in the signal ratio in the repeat runs, not every such curve was filed as active; the % refers to the signal ratio)
Outline: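 AR-bla HEK293 reporter cells; 4 h settle at 37C/5% CO2; compound + R1881 agonist, 16 h at 37C; LiveBLAzer B/G FRET substrate 2 h RT; fluorescence intensity read. qHTS format.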

[6] = target: Androgen receptor (Homo sapiens) (UniProt P10275); experiment: qHTS assay to identify small molecule agonists of the androgen receptor (AR) signaling pathway (AID 743036; active means well fitted activation curve with a large enough effect in the signal ratio in the repeat runs, with a control signal flat, not every such curve was filed as active; the % refers to the signal ratio)
Outline: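 Quantitative HTS of the Tox21 10K library in HEK293 cells bearing a stably integrated UAS-controlled beta-lactamase reporter. Compound exposure lasted 16 h at 37C. Reporter activity was detected by FRET substrate fluorescence after 2 h at room temperature.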

[7] = target: Androgen receptor (Homo sapiens) (UniProt P10275); experiment: qHTS assay to identify small molecule agonists of the androgen receptor (AR) signaling pathway using the MDA cell line (AID 743040; further: nearly all actives have a fitted effect of over 20% in size)
Outline: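 Luciferase read-out, ONE-Glo, 30 min RT. Cells: MDA-kb2 AR-luc, MMTV promoter with AR and GR response elements. Compound exposure 16 h, 37C, 0% CO2, after 5 h pre-incubation. qHTS agonist mode.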

[8] = qHTS assay to identify small molecule antagonists of the androgen receptor (AR) signaling pathway using the MDA cell line - cell viability counter screen (AID 743041; further: nearly all actives have a fitted effect of over 45% in size)
Outline: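 Cytotoxicity counter screen: MDA-kb2 AR-luc cells, compound + R1881, 16 h, 37C, 0% CO2; CellTiter-Fluor added at 15.5 h, fluorescence read after 30 min.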

[9] = target: Androgen receptor (Homo sapiens) (UniProt P10275); experiment: qHTS assay to identify small molecule antagonists of the androgen receptor (AR) signaling pathway using the MDA cell line (AID 743042; further: nearly all actives have a fitted effect of over 55% in size)
Outline: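 MDA-kb2 breast carcinoma cells carrying MMTV-luciferase (AR/GR responsive) were co-treated with compounds and the agonist R1881 for 16 h at 37C. Inhibition read as ONE-Glo luminescence; CellTiter-Fluor fluorescence measured in parallel for cytotoxicity.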

[10] = qHTS assay to identify small molecule antagonists of the thyroid receptor (TR) signaling pathway - cell viability counter screen (AID 743064); further: nearly all actives have a fitted effect of over 50% in size
Outline: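 Rat GH3 pituitary tumor cells stably expressing two TR response elements driving luciferase were plated, rested 4 h, then dosed with library compounds and T3 (1 nM final). After 23.5 h at 37 °C, CellTiter-Fluor was added for 30 min and fluorescence recorded.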

[11] = qHTS assay to identify small molecule antagonists of the thyroid receptor (TR) signaling pathway (AID 743065); further: series mostly up to about 70 µM; nearly all actives have a fitted effect of over 55% in size
Outline: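 GH3.TRE-Luc rat pituitary cells (two TREs driving luciferase) were dosed with compound, then stimulated with 1 nM T3 (final) for 23.5 h at 37 C. ONE-Glo luminescence was the read-out, with CellTiter-Fluor fluorescence as the cytotoxicity counter-screen.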

[12] = system: thyroid hormone receptor (rat, GH3 cells); experiment: qHTS assay to identify small molecule agonists of the thyroid receptor (TR) signaling pathway (AID 743066; calls by dose curve)
[13] = qHTS assay to identify small molecule antagonists of the estrogen receptor alpha (ER-alpha) signaling pathway - cell viability counter screen (AID 743074; calls by dose curve;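 further: HEK293 cells carrying ER-alpha-UAS-bla reporter stimulated with 17beta-estradiol; nearly all actives have a fitted effect of over 45% in size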)
[14] = qHTS assay to identify small molecule antagonists of the estrogen receptor alpha (ER-alpha) signaling pathway using the BG1 cell line - cell viability counter screen (AID 743081);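 further: compound given together with 17beta-estradiol as the ER stimulus; series mostly up to about 70 µM; nearly all actives have a fitted effect of over 45% in size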
Aromatase (Homo sapiens) = Aromatase (Homo sapiens) (UniProt P11511); experiment: qHTS assay to identify aromatase inhibitors (AID 743083)
[15] = qHTS assay to identify small molecule antagonists of the androgen receptor (AR) signaling pathway - cell viability counter screen (AID 743033; further: nearly all actives have a fitted effect of over 45% in size)
[16] = target: Estrogen receptor (Homo sapiens) (UniProt P03372); experiment: qHTS assay to identify small molecule antagonists of the estrogen receptor alpha (ER-alpha) signaling pathway (AID 743069; active means well fitted curve in the direction sought with a large enough effect in the signal ratio in the repeat runs, not every such curve was filed as active; the % refers to the signal ratio)
Outline: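 Beta-lactamase FRET fluorescence is read after 2 hr at room temperature with LiveBLAzer B/G substrate. Before that, ER-alpha-bla HEK293 cells sit 4 hr after plating, then receive compound plus 17beta-estradiol and incubate 18 hr at 37C.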

[17] = target: Estrogen receptor (Homo sapiens) (UniProt P03372); experiment: qHTS assay to identify small molecule agonists of the estrogen receptor alpha (ER-alpha) signaling pathway (AID 743075; calls by dose curve;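 further: HEK293 GripTite cells with ER-alpha and UAS-driven beta-lactamase reporter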)
[18] = qHTS assay to identify small molecule antagonists of the estrogen receptor alpha (ER-alpha) signaling pathway using the BG1 cell line (AID 743080; calls by dose curve;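 further: BG1 cells stimulated with 17beta-estradiol alongside compound; series mostly up to about 70 µM; nearly all actives have a fitted effect of over 25% in size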)
Outline: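 Seeding, 24 h rest, compound transfer from DMSO, 17beta-estradiol addition, 21.5 h incubation, CellTiter-Fluor (30 min, 37 C), then ONE-Glo (30 min, room temperature): this sequence was run on BG1-Luc-4E2 reporter cells.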

[19] = target: Estrogen receptor (Homo sapiens) (UniProt P03372); experiment: qHTS assay to identify small molecule agonists of the estrogen receptor alpha (ER-alpha) signaling pathway using the BG1 cell line (AID 743079); further: nearly all actives have a fitted effect of over 20% in size

Measured: Potency

Sequence of Estrogen receptor (Homo sapiens) (P03372 whole entry, looked up): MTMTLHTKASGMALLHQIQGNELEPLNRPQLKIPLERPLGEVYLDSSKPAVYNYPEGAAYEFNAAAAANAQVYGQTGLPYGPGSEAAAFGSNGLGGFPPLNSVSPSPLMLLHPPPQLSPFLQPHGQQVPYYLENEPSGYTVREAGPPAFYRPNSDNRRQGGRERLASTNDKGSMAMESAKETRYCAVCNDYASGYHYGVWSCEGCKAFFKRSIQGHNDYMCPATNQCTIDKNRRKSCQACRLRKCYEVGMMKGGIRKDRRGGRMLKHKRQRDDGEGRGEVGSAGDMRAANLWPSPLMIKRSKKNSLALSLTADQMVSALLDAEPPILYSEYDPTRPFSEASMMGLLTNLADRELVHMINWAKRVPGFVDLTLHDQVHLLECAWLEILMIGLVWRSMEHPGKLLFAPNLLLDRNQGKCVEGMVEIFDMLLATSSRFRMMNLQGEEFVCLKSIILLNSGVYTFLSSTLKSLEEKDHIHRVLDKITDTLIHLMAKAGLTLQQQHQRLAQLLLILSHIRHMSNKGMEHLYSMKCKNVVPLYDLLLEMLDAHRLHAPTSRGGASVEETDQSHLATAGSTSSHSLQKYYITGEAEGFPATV
Sequence of Androgen receptor (Homo sapiens) (P10275 whole entry, looked up): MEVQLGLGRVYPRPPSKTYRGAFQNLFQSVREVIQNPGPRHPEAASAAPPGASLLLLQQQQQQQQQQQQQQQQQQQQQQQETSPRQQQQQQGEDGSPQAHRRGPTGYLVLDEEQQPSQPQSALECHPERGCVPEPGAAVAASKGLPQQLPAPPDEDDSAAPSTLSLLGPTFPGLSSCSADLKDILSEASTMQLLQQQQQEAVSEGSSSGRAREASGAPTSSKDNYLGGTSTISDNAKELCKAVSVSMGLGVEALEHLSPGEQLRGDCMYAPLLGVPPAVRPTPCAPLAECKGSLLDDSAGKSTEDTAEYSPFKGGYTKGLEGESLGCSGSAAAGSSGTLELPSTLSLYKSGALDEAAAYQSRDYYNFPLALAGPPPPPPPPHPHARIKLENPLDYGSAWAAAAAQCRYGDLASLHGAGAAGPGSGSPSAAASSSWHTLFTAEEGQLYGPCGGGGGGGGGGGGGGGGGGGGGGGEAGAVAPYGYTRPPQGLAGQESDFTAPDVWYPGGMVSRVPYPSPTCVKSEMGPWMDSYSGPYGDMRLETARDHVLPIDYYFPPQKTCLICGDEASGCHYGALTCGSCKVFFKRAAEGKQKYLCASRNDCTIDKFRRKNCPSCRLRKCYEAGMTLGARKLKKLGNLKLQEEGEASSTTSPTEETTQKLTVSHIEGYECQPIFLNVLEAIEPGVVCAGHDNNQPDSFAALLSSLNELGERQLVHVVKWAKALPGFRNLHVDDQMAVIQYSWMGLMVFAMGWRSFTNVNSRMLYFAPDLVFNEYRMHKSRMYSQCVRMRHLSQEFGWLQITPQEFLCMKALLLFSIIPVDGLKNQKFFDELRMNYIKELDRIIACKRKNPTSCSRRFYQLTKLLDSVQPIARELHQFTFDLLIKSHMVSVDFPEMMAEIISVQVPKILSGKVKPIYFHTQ
Sequence of Aromatase (Homo sapiens) (P11511 whole entry, looked up): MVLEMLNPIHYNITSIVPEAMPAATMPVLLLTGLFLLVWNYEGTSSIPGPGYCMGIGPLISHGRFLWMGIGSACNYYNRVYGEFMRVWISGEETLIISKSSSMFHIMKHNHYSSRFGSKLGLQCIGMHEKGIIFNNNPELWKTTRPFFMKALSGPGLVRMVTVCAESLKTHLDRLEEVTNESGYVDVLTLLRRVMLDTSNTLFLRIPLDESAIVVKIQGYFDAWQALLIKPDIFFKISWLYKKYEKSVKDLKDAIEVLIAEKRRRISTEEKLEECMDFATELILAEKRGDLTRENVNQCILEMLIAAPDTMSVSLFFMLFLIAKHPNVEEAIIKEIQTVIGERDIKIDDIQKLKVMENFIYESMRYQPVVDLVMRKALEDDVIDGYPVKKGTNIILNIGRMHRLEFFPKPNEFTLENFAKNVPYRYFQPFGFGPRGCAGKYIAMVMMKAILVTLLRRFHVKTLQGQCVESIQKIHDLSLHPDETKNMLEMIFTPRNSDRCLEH

CCCCCCCCC1CO1 (centres undefined)
not listed: [15] | [16] | [17] | [18] | [19]
inactive: all other assays above

NC[C@H]1O[C@H](O[C@H]2[C@H](O)[C@@H](O[C@H]3O[C@H](CO)[C@@H](O)[C@H](N)[C@H]3O)[C@H](N)C[C@@H]2N)[C@H](N)[C@@H](O)[C@@H]1O
inactive: [1] | [2] | [3] | [4] | [15] | [10] | [11] | [12] | [13] | [14] | Aromatase (Homo sapiens)

COCc1nnc(-c2ccc[n+]([O-])c2)n1-c1c(Cl)c(Cl)cc2[nH]c(=O)c(=O)[nH]c12
not listed: [5] | [15] | [19]
inactive: all other assays above

O=S(=O)(O)c1ccc(Cl)cc1
not listed: [5] | [6] | [7] | [9] | [15]
inactive: all other assays above

CC(=O)Oc1ccc(C(C)=O)cc1
not listed: [5] | [6] | [7] | [8] | [9] | [13] | [16]
inactive: all other assays above

CC(C)c1cc(C(C)C)cc(C(C)C)c1
not listed: [5] | [6] | [7] | [9] | [10] | [11] | [12]
inactive: all other assays above

CCCCNCC
not listed: [5] | [6] | [7] | [9] | [10] | [11] | [12]
inactive: all other assays above

Cc1nnc(C(=O)NC(C)(C)c2nc(C(=O)NCc3ccc(F)cc3)c(O)c(=O)n2C)o1
inactive: [1] | [2] | [3] | [4] | [15] | [11] | [12] | [13] | [14]

CC[N+](C)(CC)CC
inactive: [1] | [2] | [3] | [4] | [8] | [10] | [11] | [12] | [13] | [14] | Aromatase (Homo sapiens)

CCOC(=O)[C@H](CCc1ccccc1)N[C@H]1CS[C@H](c2cccs2)CN(CC(=O)O)C1=O
not listed: [3] | [8]
inactive: all other assays above

CCCC(=O)OC
not listed: [2] | [5] | [6] | [7] | [9]
inactive: all other assays above

COC(C)(C)CC(C)=O
active: [3] 54.5 µM | [4] 61.1 µM
not listed: [2] | [8] | [16] | [17] | [18] | [19]
inactive: all other assays above
